Hit rate of the full screen: of about 39,000 compounds, about 1,500 (3.8%) were called active. The full list was thinned out, with actives kept by preference.
These compounds were tested on HSkMC (human skeletal muscle cells) (assay: cytotoxicity call (relative viability < 0.9)). Conditions: 10 µM.

SMILES | cytotoxicity call
COc1cccc(S(=O)(=O)N(C)C[C@@H]2OCc3cnnn3CCCC(=O)N([C@H](C)CO)C[C@@H]2C)c1 | inactive
COC(=O)[C@H](Cc1ccccc1)N1CC2=C[C@@H](C3CC3)n3c(=O)n(C)c(=O)n3[C@H]2[C@@H]1[C@@H](O)CCn1cc(-c2cccc(/C=C/C(=O)NO)c2)nn1 | inactive
CCCCCCc1ccc(O)cc1O [listing 1 of 2 here] | active
C=CC[C@H](CC(=O)N(CCO)Cc1ccccc1)C(=O)N[C@H](COC(=O)[C@@H](CC=C)CC(=O)OC(C)(C)C)Cc1c[nH]c2ccccc12 | inactive
C[C@@H]1CN([C@@H](C)CO)S(=O)(=O)c2ccc(-c3cncnc3)cc2O[C@@H]1CN(C)C(=O)C1CCCCC1 | inactive
C1CCC(C(CC2CCCCN2)C2CCCCC2)CC1.O=C(O)C=CC(=O)O (stereo not given) | active
COc1ccc(S(=O)(=O)Nc2ccc3c(c2)C(=O)N([C@@H](C)CO)C[C@H](C)[C@@H](CN(C)C(=O)Nc2ccc(F)cc2)OCCCC[C@H](C)O3)cc1 | inactive
COc1ccc(S(=O)(=O)N(C)C[C@H]2Oc3ncc(C#CC4(O)CCCC4)cc3C(=O)N([C@H](C)CO)C[C@H]2C)cc1 | inactive
C[C@@H]1CN([C@@H](C)CO)C(=O)Cc2cc(NC(=O)Nc3ccc(F)cc3)ccc2O[C@@H]1CN(C)C(=O)Nc1ccc(C(F)(F)F)cc1 | inactive
C=CCC[C@H](Cc1ccc(F)cc1)C(=O)OC[C@H](Cc1c[nH]c2ccccc12)NC(=O)[C@@H](CC=C)CC(=O)N[C@@H](CO)Cc1ccccc1 | active
COc1ccc(CN(C)C[C@H]2Oc3ccc(NS(C)(=O)=O)cc3C(=O)N([C@@H](C)CO)C[C@H]2C)cc1 | inactive
C[C@@H]1CCCCO[C@@H](CN(C)C(=O)Nc2cccc3ccccc23)[C@H](C)CN([C@@H](C)CO)C(=O)c2cc(NC(=O)NC3CCCCC3)ccc2O1 | inactive
Cc1cc(-c2cc(OC(=O)c3ccccc3)ccc2Cl)cc2nnc(Nc3ccc(OCCN4CCCC4)cc3)nc12 | active
COCC#Cc1ccc2c(c1)O[C@@H](CN(C)C(=O)CN(C)C)[C@H](C)CN([C@@H](C)CO)S2(=O)=O | inactive
Cn1c(=O)c2c(ncn2CC(=O)O)n(C)c1=O | inactive
CC(N)(Cc1ccc(O)c(O)c1)C(=O)O (stereo not given) [listing 1 of 2 here] | inactive
CCCCCCCCCCCCCCCC[N+](C)(C)C | active
C[C@H](CO)N1C[C@H](C)[C@@H](CN(C)S(=O)(=O)c2cn(C)cn2)Oc2ccc(NC(=O)CCC(F)(F)F)cc2CC1=O | inactive
CN(C)C(=O)C[C@H]1CC[C@@H]2[C@@H](COc3ccc(NS(=O)(=O)c4cccc(F)c4)cc3C(=O)N2C)O1 | inactive
C[C@@H]1CN([C@@H](C)CO)C(=O)c2cccc(NC(=O)Nc3ccc(C(F)(F)F)cc3)c2O[C@@H]1CN(C)S(=O)(=O)c1ccc(Cl)cc1 | inactive
COc1cccc(C#Cc2ccc([C@@H]3[C@H]4CN(S(=O)(=O)c5ccccc5C)CC(=O)N4[C@H]3CO)cc2)c1 | inactive
O=C(C[C@@H]1C[C@H]2c3cc(NC(=O)Nc4ccc(C(F)(F)F)cc4)ccc3O[C@H]2[C@H](CO)O1)NCc1cc(F)ccc1F | inactive
CN(C)C(=O)c1ccc(-c2cccc(-c3nc(C(=O)NCc4ccccc4)cc4c3[C@@H](CCO)N([S@](=O)C(C)(C)C)C4)c2)cc1 | inactive
C[C@H](CO)N1C[C@H](C)[C@H](CN(C)Cc2ccc(Cl)c(Cl)c2)OCCCC[C@H](C)Oc2ccc(NC(=O)NC3CCCCC3)cc2C1=O | inactive
O=C(NO)c1cn(-c2ccc(C[C@H]3C(=O)O[C@@H](Cc4ccccc4)[C@H]4[C@@H]5C=CCCC=C5CN43)cc2)nn1 | inactive
Cc1ccc(S(=O)(=O)Nc2ccc3c(c2)C(=O)N([C@@H](C)CO)C[C@H](C)[C@H](CN(C)S(=O)(=O)c2cn(C)cn2)O3)cc1 | inactive
NC1CCN(c2cccc(Cl)n2)CC1 | inactive

SMILES | cytotoxicity call
C[C@H]1CN([C@@H](C)CO)C(=O)c2cc(NC(=O)Nc3ccccc3)ccc2O[C@H]1CN(C)Cc1ccc(C(F)(F)F)cc1 | inactive
C[C@H](CO)N1C[C@H](C)[C@@H](CN(C)Cc2ccc(Cl)c(Cl)c2)OCCCC[C@H](C)Oc2ccc(NC(=O)CCC(F)(F)F)cc2C1=O | inactive
COC(=O)[C@@]12OC[C@]34[C@H]([C@@H](O)[C@@H]1O)[C@@]1(C)CC(=O)C(=O)[C@H](C)[C@@H]1C[C@H]3OC(=O)[C@H](OC(=O)/C=C(\C)C(C)C)[C@@H]24 | active
C[C@@H]1CCCCO[C@@H](CN(C)Cc2ccc(Cl)c(Cl)c2)[C@@H](C)CN([C@H](C)CO)C(=O)c2cc(NC(=O)CCCN(C)C)ccc2O1 | inactive
C[N+](C)(C)CCCCCC[N+](C)(C)C.[Br-].[Br-] | inactive
C[C@H](CO)N1C[C@H](C)[C@H](CN(C)CC2CCOCC2)Oc2ncc(C#Cc3cccc(F)c3)cc2C1=O | inactive
CCCCCCc1ccc(O)cc1O [listing 2 of 2 here] | active
C[C@@H]1CN([C@@H](C)CO)C(=O)c2cc(NC(=O)Cc3ccccc3)ccc2O[C@@H](C)CCCCO[C@@H]1CN(C)C(=O)c1ccccc1 | inactive
COCC#Cc1ccc2c(c1)O[C@@H](CN(C)Cc1ccc3c(c1)OCO3)[C@H](C)CN([C@@H](C)CO)S2(=O)=O | inactive
C[C@H]1CN([C@@H](C)CO)C(=O)c2cccc(NC(=O)Nc3ccc(C(F)(F)F)cc3)c2O[C@@H]1CN(C)Cc1ccncc1 | inactive
C=C(CO)C(=O)O[C@@H]1[C@H]2C(=C)C(=O)O[C@@H]2[C@H]2O[C@]2(C)CC/C=C(/C(=O)OC)[C@H]1OC(C)=O | active
Cc1noc(C)c1S(=O)(=O)N(C)C[C@@H]1Oc2ccc(NC(=O)C3CC3)cc2CC(=O)N([C@@H](C)CO)C[C@H]1C | inactive
O=C(CN1CCOCC1)N[C@H]1CC[C@H](CCNC(=O)C2CCCCC2)O[C@@H]1CO | inactive
C[C@@H]1CCCCO[C@@H](CN(C)Cc2ccc3c(c2)OCO3)[C@H](C)CN([C@@H](C)CO)C(=O)c2cc(NC(=O)Nc3cccc4ccccc34)ccc2O1 | inactive
CC[C@H](C)[C@H]1O[C@]2(C=C[C@@H]1C)C[C@@H]1C[C@@H](C/C=C(\C)[C@@H](O[C@H]3C[C@H](OC)[C@@H](O[C@H]4C[C@H](OC)[C@@H](NC(C)=O)[C@H](C)O4)[C@H](C)O3)[C@@H](C)/C=C/C=C3\CO[C@@H]4[C@H](O)C(C)=C[C@@H](C(=O)O1)[C@]34O)O2 | active
Cc1ccc(S(=O)(=O)N(C)C[C@H]2Oc3ccc(NC(=O)Nc4ccc(C(F)(F)F)cc4)cc3CC(=O)N([C@H](C)CO)C[C@H]2C)cc1 | active
Nc1ncnc2c1ncn2[C@@H]1O[C@H](COP(=O)(O)O)[C@@H](O)[C@H]1O | inactive
C=CCC[C@H](Cc1ccc(F)cc1)C(=O)O[C@@H](CNC(=O)[C@@H](CC=C)CC(=O)N(CCO)Cc1ccccc1)c1ccccc1 | active
C[C@@H]1CN([C@@H](C)CO)C(=O)c2cc(NS(=O)(=O)c3ccc(F)cc3)ccc2O[C@@H](C)CCCCO[C@H]1CN(C)C(=O)Nc1cccc2ccccc12 | inactive
COc1ccc(S(=O)(=O)Nc2ccc3c(c2)C(=O)N([C@@H](C)CO)C[C@@H](C)[C@@H](CN(C)CC2CCCCC2)OCCCC[C@H](C)O3)cc1 | inactive
Cc1noc(C)c1S(=O)(=O)N(C)C[C@@H]1Oc2ccc(NC(=O)CCC(F)(F)F)cc2CC(=O)N([C@H](C)CO)C[C@H]1C | inactive
CCCCNc1ccccc1 | inactive
COCCOC(=O)C1=C(C)NC(C)=C(C(=O)OCC=Cc2ccccc2)C1c1cccc([N+](=O)[O-])c1 (stereo not given) | inactive
COC1=C2C[C@H](C)C[C@H](OC)[C@@H](O)[C@H](C)/C=C(\C)[C@H](OC(N)=O)[C@H](OC)/C=C/C=C(\C)C(=O)NC(=CC1=O)C2=O | inactive
COC[C@H]1CNN1C(=O)Nc1c(C)noc1C | inactive
C[C@H](CO)N1C[C@H](C)[C@H](CN(C)Cc2ccc(-c3ccccc3)cc2)Oc2ccc(NS(=O)(=O)c3ccc(Cl)cc3)cc2C1=O | active
C[C@H]1CN([C@@H](C)CO)C(=O)c2cccc(NC(=O)Nc3ccc(C(F)(F)F)cc3)c2O[C@H]1CN(C)C(=O)Nc1cccc2ccccc12 | inactive

SMILES | cytotoxicity call
CCOC(=O)c1cn2cn[nH]c2nc1=O | inactive
C[C@@H]1CN([C@H](C)CO)C(=O)c2cc(NC(=O)Cc3cn(C)c4ccccc34)ccc2O[C@@H]1CN(C)Cc1ccc(C(=O)Nc2ccccc2N)cc1 | inactive
COc1ccccc1S(=O)(=O)N(C)C[C@@H]1OCc2cnnn2CCCC(=O)N([C@@H](C)CO)C[C@H]1C | inactive
C[C@@H]1CCCCO[C@@H](CN(C)CC2CCCCC2)[C@@H](C)CN([C@H](C)CO)C(=O)c2cc(NC(=O)Nc3cccc4ccccc34)ccc2O1 | active
COc1ccccc1C#Cc1ccc2c(c1)O[C@H](CN(C)Cc1cncnc1)[C@@H](C)CN([C@H](C)CO)S2(=O)=O | inactive
Cn1cnc(S(=O)(=O)N2C[C@@H](O)COC[C@@H]3O[C@H](CC(=O)NCc4cccc(F)c4)CC[C@H]32)c1 | inactive
COCCN1CCO[C@@H]2CN(Cc3cnn(C)c3)C[C@@H]21 | inactive
C[C@@H]1CN([C@@H](C)CO)C(=O)c2cc(NC(=O)NC3CCCCC3)ccc2O[C@@H](C)CCCCO[C@@H]1CN(C)C(=O)Nc1ccc2c(c1)OCO2 | inactive
C[C@@H]1CN([C@@H](C)CO)C(=O)c2cc(NC(=O)Nc3ccc4c(c3)OCO4)ccc2O[C@@H](C)CCCCO[C@@H]1CN(C)S(=O)(=O)c1cccs1 | inactive
COc1cc(/C=C/C(=O)N2CCC=CC2=O)cc(OC)c1OC(=O)CCCCCCCCCCC(=O)Oc1c(OC)cc(/C=C/C(=O)N2CCC=CC2=O)cc1OC | inactive
CC(CCC(=O)O)C1CCC2C3C(O)CC4CC(O)CCC4(C)C3CC(O)C12C (stereo not given) | inactive
C[C@H]1CCCCO[C@H](CN(C)C(=O)Nc2ccc(C(F)(F)F)cc2)[C@@H](C)CN([C@@H](C)CO)C(=O)c2cc(NS(=O)(=O)c3ccc(F)cc3)ccc2O1 | active
COc1ccc(S(=O)(=O)Nc2ccc3c(c2)C(=O)N([C@H](C)CO)C[C@H](C)[C@H](CN(C)S(=O)(=O)c2ccc(Cl)cc2)OCCCC[C@H](C)O3)cc1 | inactive
CNC(=O)CN1CCOC[C@]2(CCCN(C(C)=O)C2)C1 | inactive
C[C@H]1CN([C@@H](C)CO)C(=O)c2cccc(NC(=O)Nc3ccc(C(F)(F)F)cc3)c2O[C@@H]1CN(C)C(=O)Nc1ccccc1 | inactive
Cc1ccc(-c2ccc3c(c2)O[C@H](CN(C)C(=O)Nc2ccc(C(F)(F)F)cc2)[C@H](C)CN([C@@H](C)CO)S3(=O)=O)cc1 | inactive
CO[C@H]1O[C@H](CO)[C@@H](OC(=O)Nc2cccc(F)c2)[C@H](OC(=O)Nc2ccccc2-c2ccccc2)[C@H]1OC(=O)Nc1ccccc1-c1ccccc1 | active
COc1ccc(S(=O)(=O)N(C)C[C@@H]2Oc3ccc(NS(=O)(=O)c4cn(C)cn4)cc3C(=O)N([C@H](C)CO)C[C@H]2C)cc1 | inactive
CC(N)(Cc1ccc(O)c(O)c1)C(=O)O (stereo not given) [listing 2 of 2 here] | inactive
C[C@@H]1CN([C@@H](C)CO)C(=O)c2cc(NS(=O)(=O)c3cn(C)cn3)ccc2O[C@@H](C)CCCCO[C@@H]1CN(C)C(=O)Nc1cccc2ccccc12 | active
CC(C)N(CCOc1c(Br)cc(/C=C/C(=O)NCCCOc2c(Br)cc(CCN(C)C)cc2Br)cc1Br)C(C)C | active
COc1ccccc1-c1cccc(-c2nc(C(=O)NCc3ccncc3)cc3c2[C@@H](CCO)N([S@@](=O)C(C)(C)C)C3)c1 | inactive
CC[C@@H](C)c1ccc(NC(=O)c2cc3ccccc3o2)cc1 | inactive
C[C@H]1CN([C@@H](C)CO)S(=O)(=O)c2ccc(C#CC3CC3)cc2O[C@@H]1CN(C)Cc1ccc(F)cc1 | active
Cc1noc(C)c1NC(=O)Nc1ccc2c(c1)C(=O)N([C@@H](C)CO)C[C@H](C)[C@@H](CN(C)Cc1ccc(C(F)(F)F)cc1)O2 | inactive
C[C@H]1CN([C@@H](C)CO)C(=O)c2cccc(NC(=O)Nc3ccc(C(F)(F)F)cc3)c2O[C@@H]1CN(C)Cc1ccc(C(F)(F)F)cc1 | inactive
